Measurements from PubChem BioAssay (Tox21).
Inconclusive results are not listed. Active and inactive are the calls of the source. Calls come from the whole dose curve; as a rule, active = well fitted curve in the direction sought with a large enough effect in the repeat runs; inconclusive = weak or mixed curves; inactive = no such curve, though single readings can be large; an effect the other way counts as inactive or inconclusive.

Assays:
[1] = A CellTox Green Cytotoxicity Assay to monitor cytotoxicity in HEK293 cells - 40 hour (AID 1224871); note: nearly all actives have a fitted effect of over 45% in size
Method in brief: (§1)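 Real-time, in one plate: 600 HEK293 cells/well with dead-cell DNA dye, pinned compound after 5 h, 37 C incubation over 40 h; viable cells give no appreciable fluorescence.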

[2] = qHTS RealTime-Glo MT Cell Viability Assay in HEK293 cells - 16 hour (AID 1224872); note: top concentration of the series differs between compounds; nearly all actives have a fitted effect of over 50% in size
Method in brief: (§2)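 Reads taken at 0, 8, 16, 24, 32 and 40 h from the same wells. HEK293 cells (600/well) carried RealTime-Glo reagents from seeding, with compound added after a 5 h settle at 37 C.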

[3] = qHTS RealTime-Glo MT Cell Viability Assay in HepG2 cells - 8 hour (AID 1224873); note: nearly all actives have a fitted effect of over 55% in size
Method in brief: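 HepG2 cells (600/well) mixed with RealTime-Glo MT reagent, settled 5 h at 37 C/5% CO2 before compound addition. Nonlytic NanoLuc luminescence from viable-cell prosubstrate reduction read repeatedly during 40 h treatment at 37 C.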

[4] = qHTS RealTime-Glo MT Cell Viability Assay in HEK293 cells - 40 hour (AID 1224874); details: RealTime-Glo luminescence; max response: stronger effect = lower value; note: nearly all actives have a fitted effect of over 50% in size
Method in brief: (§3)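 Kinetic, non-lysing viability readout. Seed HEK293 (600/well) with reagent, incubate 5 h at 37 C/5% CO2, pin 23 nL compound in DMSO, incubate at 37 C, read luminescence at 0, 8, 16, 24, 32, 40 h.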

[5] = A CellTox Green Cytotoxicity Assay to monitor cytotoxicity in HEK293 cells - 24 hour (AID 1224875); note: series mostly up to about 77 µM; nearly all actives have a fitted effect of over 45% in size
Method in brief: as §1

[6] = A CellTox Green Cytotoxicity Assay to monitor cytotoxicity in HepG2 cells - 16 hour (AID 1224876); note: nearly all actives have a fitted effect of over 45% in size
Method in brief: (§4)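 Cytotoxicity was tracked as dead-cell DNA fluorescence in HepG2 cells treated with test compounds at 37 C; each time-point value comes from one kinetic series spanning 0, 8, 16, 24, 32 and 40 h.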

[7] = qHTS RealTime-Glo MT Cell Viability Assay in HepG2 cells - 32 hour (AID 1224877); note: nearly all actives have a fitted effect of over 55% in size
Method in brief: (§5)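 HepG2 suspension premixed with RealTime-Glo reagents is plated at 600 cells per well and left 5 h at 37 C/5% CO2. Compounds in DMSO then go in, and bioluminescence reflecting viable cell number is recorded over 40 h.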

[8] = A CellTox Green Cytotoxicity Assay to monitor cytotoxicity in HepG2 cells - 40 hour (AID 1224879); note: nearly all actives have a fitted effect of over 40% in size
Method in brief: as §4

[9] = qHTS RealTime-Glo MT Cell Viability Assay in HEK293 cells - 0 hour (AID 1224880); note: top concentration of the series differs between compounds; nearly all actives have a fitted effect of over 45% in size
Method in brief: as §3

[10] = A CellTox Green Cytotoxicity Assay to monitor cytotoxicity in HEK293 cells - 32 hour (AID 1224881); note: nearly all actives have a fitted effect of over 40% in size
Method in brief: as §1

[11] = A CellTox Green Cytotoxicity Assay to monitor cytotoxicity in HepG2 cells - 0 hour (AID 1224882); note: nearly all actives have a fitted effect of over 35% in size
Method in brief: as §4

[12] = A CellTox Green Cytotoxicity Assay to monitor cytotoxicity in HepG2 cells - 32 hour (AID 1224883); note: nearly all actives have a fitted effect of over 50% in size
Method in brief: as §4

[13] = A CellTox Green Cytotoxicity Assay to monitor cytotoxicity in HEK293 cells - 8 hour (AID 1224884); note: nearly all actives have a fitted effect of over 35% in size
Method in brief: as §1

[14] = qHTS RealTime-Glo MT Cell Viability Assay in HepG2 cells - 16 hour (AID 1224885); note: nearly all actives have a fitted effect of over 50% in size
Method in brief: as §5

[15] = qHTS RealTime-Glo MT Cell Viability Assay in HEK293 cells - 24 hour (AID 1224886)
Method in brief: as §2

[16] = qHTS RealTime-Glo MT Cell Viability Assay in HEK293 cells - 8 hour (AID 1224887)
Method in brief: as §3

[17] = qHTS RealTime-Glo MT Cell Viability Assay in HepG2 cells - 0 hour (AID 1224889); note: nearly all actives have a fitted effect of over 50% in size
Method in brief: as §5

[18] = A CellTox Green Cytotoxicity Assay to monitor cytotoxicity in HepG2 cells - 8 hour (AID 1224890); note: nearly all actives have a fitted effect of over 45% in size
Method in brief: as §4

[19] = A CellTox Green Cytotoxicity Assay to monitor cytotoxicity in HEK293 cells - 16 hour (AID 1224888); note: nearly all actives have a fitted effect of over 35% in size
Method in brief: as §1

[20] = A CellTox Green Cytotoxicity Assay to monitor cytotoxicity in HepG2 cells - 24 hour (AID 1224878); note: nearly all actives have a fitted effect of over 45% in size
Method in brief: as §4
% is set by controls: 0 for no effect and ±100 for the full control effect.

C=CCN1CC[C@]23CCCC[C@H]2[C@H]1Cc1ccc(O)cc13
inactive: Potency [1] | Potency [2] | outcome [3] | max response [4] 1.5% | Potency [5] | Potency [6] | Potency [7] | Potency [8] | outcome [9] | Potency [10] | outcome [11] | Potency [12] | Potency [13] | Potency [14] | Potency [15] | Potency [16] | outcome [17] | Potency [18]

COC1=CC(=O)O[C@@H](/C=C/c2ccccc2)C1
inactive: Potency [1] | Potency [2] | outcome [3] | max response [4] -17.5% | Potency [5] | Potency [6] | Potency [7] | outcome [9] | Potency [10] | outcome [11] | Potency [12] | Potency [13] | Potency [14] | Potency [15] | Potency [16] | Potency [19] | outcome [17] | Potency [18]

CC(O)CCl (configuration not stated)
inactive: Potency [1] | Potency [2] | outcome [3] | max response [4] 1.35% | Potency [5] | Potency [6] | Potency [7] | Potency [8] | outcome [9] | Potency [10] | outcome [11] | Potency [12] | Potency [13] | Potency [14] | Potency [15] | Potency [19] | Potency [18]

Oc1ccc2c3c1O[C@H]1[C@@H](O)C=C[C@H]4[C@@H](C2)NCC[C@@]341
inactive: Potency [1] | Potency [2] | outcome [3] | max response [4] -1.32% | Potency [5] | Potency [6] | Potency [7] | Potency [8] | Potency [10] | outcome [11] | Potency [12] | Potency [14] | Potency [15] | Potency [16] | Potency [19] | outcome [17] | Potency [18]

ClCCN1CCCC1
inactive: Potency [1] | Potency [2] | outcome [3] | max response [4] 8.04% | Potency [5] | Potency [6] | Potency [7] | Potency [20] | Potency [10] | outcome [11] | Potency [12] | Potency [13] | Potency [14] | Potency [15] | Potency [16] | Potency [19] | outcome [17] | Potency [18]

CCC1(c2ccccc2)CCC(=O)NC1=O (configuration not stated)
inactive: Potency [1] | Potency [2] | outcome [3] | max response [4] -2.24% | Potency [5] | Potency [6] | Potency [7] | Potency [8] | outcome [9] | Potency [10] | outcome [11] | Potency [12] | Potency [13] | Potency [15] | Potency [16] | Potency [19] | Potency [18]

CCCC(C)(COC(N)=O)COC(N)=O
inactive: Potency [1] | Potency [2] | outcome [3] | max response [4] 2.95% | Potency [5] | Potency [6] | Potency [7] | Potency [20] | Potency [10] | outcome [11] | Potency [12] | Potency [13] | Potency [14] | Potency [15] | Potency [16] | Potency [19] | outcome [17] | Potency [18]

Cc1ccc(S(=O)(=O)N[C@@H](CCCCN)C(=O)CCl)cc1
inactive: Potency [1] | Potency [2] | outcome [3] | max response [4] 2.57% | Potency [5] | Potency [6] | Potency [7] | Potency [8] | outcome [9] | Potency [10] | outcome [11] | Potency [12] | Potency [13] | Potency [14] | Potency [15] | outcome [17] | Potency [18]

CCNc1nc(NCC)nc(SC)n1
inactive: Potency [1] | Potency [2] | outcome [3] | max response [4] -13.3% | Potency [5] | Potency [6] | Potency [7] | Potency [8] | outcome [9] | Potency [10] | outcome [11] | Potency [12] | Potency [14] | Potency [15] | Potency [16] | outcome [17] | Potency [18]

O=CCCl
inactive: Potency [1] | Potency [2] | outcome [3] | max response [4] 6.03% | Potency [5] | Potency [6] | Potency [7] | Potency [8] | outcome [9] | Potency [10] | outcome [11] | Potency [12] | Potency [13] | Potency [14] | Potency [15] | Potency [16] | Potency [19] | outcome [17] | Potency [18]

CCC(=O)OC1(c2ccccc2)CCN(C)CC1
inactive: Potency [1] | Potency [2] | outcome [3] | max response [4] -7.76% | Potency [5] | Potency [6] | Potency [7] | Potency [20] | Potency [10] | outcome [11] | Potency [12] | Potency [13] | Potency [14] | Potency [15] | Potency [16] | Potency [19] | outcome [17] | Potency [18]

O=P(O)(O)c1ccccc1
inactive: Potency [1] | Potency [2] | outcome [3] | max response [4] 9.41% | Potency [5] | Potency [6] | Potency [7] | outcome [9] | Potency [10] | outcome [11] | Potency [12] | Potency [13] | Potency [14] | Potency [15] | Potency [16] | Potency [19] | outcome [17] | Potency [18]

ClCC1CO1 (configuration not stated)
inactive: Potency [1] | Potency [2] | outcome [3] | max response [4] -2.45% | Potency [5] | Potency [6] | Potency [7] | Potency [20] | Potency [10] | outcome [11] | Potency [12] | Potency [14] | Potency [15] | Potency [16] | Potency [19] | outcome [17] | Potency [18]

COc1ccc(C=O)cc1O
inactive: Potency [1] | Potency [2] | outcome [3] | max response [4] 0.952% | Potency [5] | Potency [6] | Potency [7] | Potency [8] | outcome [9] | Potency [10] | outcome [11] | Potency [12] | Potency [14] | Potency [15] | Potency [16] | Potency [19] | outcome [17] | Potency [18]
